These results are taken from the supplement of paper PMC9254222.

Molecules are shown by their SMILES. The full ranking holds about 1,100 compounds; the median of “Wnt reporter firefly/Renilla luciferase ratio relative to plate median” is about 1.1, and the highest 2% start at about 1.6. The list comes from a sample in which the highest values are over-represented; it also holds similar structures and randomly drawn compounds.

The subject of this assay is HEK293T (UBE3A T485A transfected, BAR Wnt reporter). The experiment in a line: Wnt reporter firefly/Renilla luciferase ratio relative to plate median (fold (linear ratio)); higher = more Wnt/beta-catenin reporter activation. As to conditions: 24 h. The procedure, abridged:
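HEK293T cells carrying a transfected BAR firefly luciferase Wnt reporter, TK-Renilla and an expression plasmid were exposed to chemicals at 0.01–100 uM for 24 h, with dosing four hours after transfection. Readout used Dual-Glo luciferase. The firefly/Renilla ratio defined Wnt activity and raw Renilla defined cell health, each median-centred per plate. Figures are means of four biological replicates.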

On to `Nc1nc(=O)c2nc(CNc3ccc(C(=O)N[C@@H](CCC(=O)O)C(=O)O)cc3)cnc2[nH]1` [Folic acid], for which the “Wnt reporter firefly/Renilla luciferase ratio” value by setting is: (concentration: 0.1 uM) 1.38; (concentration: 1 uM) 1.01; (concentration: 10 uM) 0.97; (concentration: 100 uM) 1.26.

With `CC(=O)OC1C(=O)C2(C)C(O)CC3OCC3(OC(C)=O)C2C(OC(=O)c2ccccc2)C2(O)CC(OC(=O)C(O)C(NC(=O)c3ccccc3)c3ccccc3)C(C)=C1C2(C)C` (configuration not stated) [Taxol], the “Wnt reporter firefly/Renilla luciferase ratio” value (concentration: 0.01 uM) came out at 1.29; the “Wnt reporter firefly/Renilla luciferase ratio” value (concentration: 0.1 uM) was 0.822; the “Wnt reporter firefly/Renilla luciferase ratio” value (concentration: 1 uM) amounted to 0.575; the “Wnt reporter firefly/Renilla luciferase ratio” value (concentration: 10 uM) was found to be 0.409; the “Wnt reporter firefly/Renilla luciferase ratio” value (concentration: 100 uM) was 1.98.

Turning to `C=C(C)C(=O)OCCC(F)(F)C(F)(F)C(F)(F)C(F)(F)C(F)(F)C(F)(F)F` [Tridecafluorohexylethyl methacrylate], the “Wnt reporter firefly/Renilla luciferase ratio” value runs as follows: (concentration: 0.1 uM) 1.03; (concentration: 1 uM) 1.12; (concentration: 10 uM) 1.06; (concentration: 100 uM) 1.16.

With `CCCCCCCCCCCCOS(=O)(=O)[O-].[Na+]` [Sodium dodecyl sulfate], the “Wnt reporter firefly/Renilla luciferase ratio” value (concentration: 0.1 uM) was 1.32, the “Wnt reporter firefly/Renilla luciferase ratio” value (concentration: 1 uM) was 0.99, the “Wnt reporter firefly/Renilla luciferase ratio” value (concentration: 10 uM) amounted to 1.05 and the “Wnt reporter firefly/Renilla luciferase ratio” value (concentration: 100 uM) was found to be 0.875.

For `C#C[C@]1(O)CC[C@H]2[C@@H]3CCc4cc(O)ccc4[C@H]3CC[C@@]21C` [17alpha-Ethinylestradiol], the “Wnt reporter firefly/Renilla luciferase ratio” value runs as follows: (concentration: 0.1 uM) 1.06; (concentration: 1 uM) 0.888; (concentration: 10 uM) 1.12; (concentration: 100 uM) 0.42.

Regarding `NS(=O)(=O)c1cc2c(cc1Cl)NCNS2(=O)=O` [Hydrochlorothiazide], the “Wnt reporter firefly/Renilla luciferase ratio” value (concentration: 0.1 uM) came to 1.41, the “Wnt reporter firefly/Renilla luciferase ratio” value (concentration: 1 uM) stood at 1.17, the “Wnt reporter firefly/Renilla luciferase ratio” value (concentration: 10 uM) was determined as 1.12 and the “Wnt reporter firefly/Renilla luciferase ratio” value (concentration: 100 uM) was found to be 1.32.

On to `O=N[O-].[Na+]` [Sodium nitrite], for which the “Wnt reporter firefly/Renilla luciferase ratio” value reads like this: (concentration: 0.1 uM) 1.13; (concentration: 1 uM) 0.943; (concentration: 10 uM) 1.4; (concentration: 100 uM) 1.29.

Regarding `Cc1ccc(N(C)C)cc1` [N,N,4-Trimethylaniline], the “Wnt reporter firefly/Renilla luciferase ratio” value runs as follows: (concentration: 0.1 uM) 1.08; (concentration: 1 uM) 1.2; (concentration: 10 uM) 1.06; (concentration: 100 uM) 0.933.

Take `CC(=O)OC1CC(C)OC(C)O1` (configuration not stated) [Dimethoxane]: the “Wnt reporter firefly/Renilla luciferase ratio” value is, setting by setting: (concentration: 0.1 uM) 1.1; (concentration: 1 uM) 0.976; (concentration: 10 uM) 0.952; (concentration: 100 uM) 0.736.

As for `CC/C(=C(\c1ccccc1)c1ccc(OCCN(C)C)cc1)c1ccccc1.O=C(O)CC(O)(CC(=O)O)C(=O)O` [Tamoxifen citrate], the “Wnt reporter firefly/Renilla luciferase ratio” value was 0.922 (concentration: 0.1 uM), 0.964 (concentration: 1 uM), 0.891 (concentration: 10 uM) and 1.01 (concentration: 100 uM).

For `CCOCCO` [2-Ethoxyethanol], the “Wnt reporter firefly/Renilla luciferase ratio” value turned out to be 1.04 (concentration: 0.1 uM), 1.01 (concentration: 1 uM), 1.18 (concentration: 10 uM) and 1.25 (concentration: 100 uM).

For `CC(C)c1cccc(C(C)C)c1N1C(=O)c2ccc(O)cc2C1=O`, the “Wnt reporter firefly/Renilla luciferase ratio” value came to 1.19 (concentration: 0.1 uM), 1.17 (concentration: 1 uM) and 0.259 (concentration: 10 uM).

Regarding `O=C(CCCCCCC(=O)Nc1ccccc1)NO` [Vorinostat (SAHA)], the “Wnt reporter firefly/Renilla luciferase ratio” value by setting is: (concentration: 0.01 uM) 1.33; (concentration: 0.1 uM) 1.23; (concentration: 1 uM) 1.05; (concentration: 10 uM) 3.08.

For the compound `CCOC(=O)COc1ccc2c(c1)CC(NCC(O)c1cccc(Cl)c1)CC2.Cl` (configuration not stated), the “Wnt reporter firefly/Renilla luciferase ratio” value by setting is: (concentration: 0.1 uM) 1.06; (concentration: 1 uM) 1.18; (concentration: 10 uM) 1.15; (concentration: 100 uM) 1.19.

Regarding `CS(=O)(=O)c1ccc([C@@H](C[C@H]2CCC(=O)C2)C(=O)Nc2cnccn2)cc1Cl` [Piragliatin], the “Wnt reporter firefly/Renilla luciferase ratio” value (concentration: 0.1 uM) turned out to be 1.03, the “Wnt reporter firefly/Renilla luciferase ratio” value (concentration: 1 uM) was 0.959, the “Wnt reporter firefly/Renilla luciferase ratio” value (concentration: 10 uM) was 1.02 and the “Wnt reporter firefly/Renilla luciferase ratio” value (concentration: 100 uM) is 1.3.

On to `CCCCCCCC[Si](OCC)(OCC)OCC` [Triethoxyoctylsilane], for which the “Wnt reporter firefly/Renilla luciferase ratio” value is, setting by setting: (concentration: 0.1 uM) 1.15; (concentration: 1 uM) 0.902; (concentration: 10 uM) 1.05; (concentration: 100 uM) 1.38.

Turning to `CCCCCCCCCCCCCCCCOS(=O)(=O)[O-].[Na+]` [Sodium hexyldecyl sulfate], the “Wnt reporter firefly/Renilla luciferase ratio” value is 0.784 (concentration: 0.1 uM), 1.09 (concentration: 1 uM), 0.931 (concentration: 10 uM) and 1.7 (concentration: 100 uM).

With `N#C[C@@H]1CC(F)(F)CN1C(=O)CNC1CC2CCC(C1)N2c1ncccn1` (some centres not stated), the “Wnt reporter firefly/Renilla luciferase ratio” value reads like this: (concentration: 0.1 uM) 0.985; (concentration: 1 uM) 0.923; (concentration: 10 uM) 0.937; (concentration: 100 uM) 0.82.

Consider `O=c1ccn(C2OC(COP(=O)(O)OP(=O)(O)OP(=O)(O)O)C(O)C2O)c(=O)[nH]1` (configuration not stated), for which the “Wnt reporter firefly/Renilla luciferase ratio” value by setting is: (concentration: 0.01 uM) 1.43; (concentration: 0.1 uM) 1.13; (concentration: 1 uM) 1.15; (concentration: 10 uM) 1.07; (concentration: 100 uM) 1.94.
